Laboratory results published in PubChem BioAssay (NCI).
About 83,000 compounds went through this panel and 20% of them were active in at least one assay; those are over-represented in the sample as a whole.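 A percent growth of 40 corresponds to 60% growth inhibition; 0 means no net growth; -100 means all cells died. Active threshold: below 10.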 Activity calls are given as the source filed them.

Legend:
Experiment in all cases: NCI-60 one-dose screen, 48 h (100 = growth as untreated, 0 = no growth, -100 = all killed)
Conditions in all cases: 10 µM unless noted
[1] = system: HCT-15 colon
[2] = system: HT29 colon
[3] = system: SNB-75 CNS
[4] = system: SNB-19 CNS
[5] = system: U251 CNS
[6] = system: PC-3 prostate
[7] = system: SK-MEL-5 melanoma
[8] = system: UACC-62 melanoma
[9] = system: SK-MEL-28 melanoma
[10] = system: LOX IMVI melanoma

Measured: growth

Clc1ccc(-c2nc(-c3c[nH]c4ncccc34)cs2)cc1
inactive: [1] 98.7% [100 µM] | [2] 80.2% [100 µM] | [4] 48.7% [100 µM] | [5] 16.2% [100 µM] | [6] 43.9% [100 µM] | [7] 84.1% [100 µM] | [8] 71.2% [100 µM] | [9] 94% [100 µM]
active: [3] -11.3% [100 µM]

Cc1cc2oc(=O)cc(CP(=O)(O)O)c2cc1O
inactive: [1] 96% | [2] 106% | [3] 75.3% | [4] 93.6% | [5] 98.5% | [6] 94.9% | [7] 99.2% | [10] 98.7% | [9] 98.4%

Nc1c(C(=O)Nc2cccc3ncccc23)sc2nc3c(cc12)C(=O)CCC3
inactive: [1] 52.9% | [2] 35.9% | [3] 43.7% | [4] 38% | [5] 57.5% | [6] 35.1% | [7] 30.3% | [10] 55% | [9] 49%

COc1ccc(-c2cn(-c3ccc(Cl)cc3)c(SCC(=O)c3ccc([N+](=O)[O-])cc3)n2)cc1
inactive: [1] 92.7% | [2] 89.6% | [3] 39% | [4] 52.3% | [5] 60.6% | [6] 73.7% | [7] 88.2% | [10] 89.1% | [9] 95.8%

O=C1/C=C/[C@@H](O)[C@@H]2C[C@@H](O)C[C@H]2/C=C/CCC[C@H](CCOCc2ccccc2)O1
inactive: [3] 33.2% | [4] 33.1% | [5] 18.4% | [6] 16.5%
active: [1] 8.84% | [2] -23.2% | [7] -88.3% | [10] -59.7% | [9] -2.95%

N#Cc1c(-c2ccccc2)c(C#N)c2c(C#N)c(N)nn2c1N
inactive: [1] 24.3% | [3] 52.1% | [4] 38.1% | [5] 20.3% | [6] 50.5% | [7] 24.7% | [10] 35.6% | [9] 56.8%
active: [2] 8.55%

COc1cc2oc(-c3cccc(NC(=O)c4ccc5c(c4)OCO5)c3)cc(=O)c2c(OC)c1OC
active: [6] -12%
inactive: [1] 32.1% | [2] 29.4% | [3] 67.4% | [4] 45.6% | [5] 32.5% | [7] 16.4% | [10] 39.5% | [9] 55.1%

N#Cc1nc2c(S(=O)(=O)c3ccccc3)c(N)n(Cc3cccnc3)c2nc1C#N
inactive: [1] 101% | [2] 104% | [3] 57.4% | [4] 75.9% | [5] 75.5% | [6] 67% | [7] 93.6% | [10] 88.3% | [9] 89.3%

Cc1ccc(O)c(NC(=O)c2ccc(CNc3ccnc(C(F)(F)F)c3)cc2)c1
inactive: [1] 49.9% | [2] 66.4% | [3] 72.5% | [4] 87.1% | [5] 82.1% | [6] 78.8% | [7] 36.5% | [8] 13.9% | [9] 109%

COc1ccc2nc3ccccc3c(NCc3ccccc3)c2c1
active: [2] 8.49%
inactive: [1] 13.1% | [3] 45.5% | [4] 24.2% | [5] 22.9% | [6] 28.6% | [7] 18.8% | [8] 45.9% | [9] 49.7%

CC[C@]12C=CCN3CC[C@@]4(c5ccc(OC)cc5N(C)[C@H]4[C@@](O)(C(=O)OC)[C@@H]1OC(=O)CCCN1CCOCC1)[C@@H]32
inactive: [1] 110% | [2] 110% | [3] 91.5% | [4] 101% | [5] 101% | [6] 105% | [7] 103% | [10] 110% | [9] 109%

CC(C)CCC[C@@H](C)C1CCC2C3CCC4=C/C(=N/OCCN(C)C)CC[C@]4(C)C3CC[C@@]21C (stereo partly specified)
inactive: [1] 98.3% | [2] 78.7% | [3] 80.5% | [4] 86.5% | [5] 79.2% | [6] 57.1% | [7] 99.3% | [10] 57.8% | [9] 101%

CC(=O)N(Cc1ccccc1)c1nc2ccc(O)c(CN(C)C)c2s1
inactive: [1] 97.8% | [2] 109% | [3] 79.2% | [4] 100% | [5] 96.2% | [6] 90.2% | [7] 99% | [10] 94.1% | [9] 107%

CC(C(=O)O)n1c(O)c(C=Nc2cccnc2)sc1=S (stereo unspecified)
inactive: [1] 98.4% | [2] 111% | [3] 80.3% | [4] 91.4% | [5] 86.3% | [6] 88% | [7] 95.5% | [10] 101% | [9] 113%

CN1CCN(Cc2ccc(NC(=O)c3cncc(C#Cc4cncc5ncccc45)c3)cc2C(F)(F)F)CC1
active: [2] -4.72% | [10] -85.7%
inactive: [1] 19.7% | [3] 13.6% | [4] 46.7% | [5] 38.8% | [6] 23% | [7] 19.1% | [9] 12.4%

Cn1ccnc1C(=O)/C=C/c1ccc(C(=O)Nc2ccc(F)cc2)cc1
active: [1] 0.589% | [2] 9.78% | [5] 1.92% | [7] 8.1% | [10] -59.7%
inactive: [3] 33% | [4] 24.4% | [6] 22.2% | [9] 60.9%

CS(=O)(=O)Nc1cc(-c2ccc3ncnc(Nc4ccc5c(cnn5Cc5cccnc5)c4)c3c2)cnc1Cl
active: [3] -12.1%
inactive: [1] 84.7% | [2] 65.2% | [4] 60.1% | [5] 55.4% | [6] 52.2% | [7] 50.9% | [10] 39.2% | [9] 29.4%

Cc1ccc(C)c(-n2c(-c3ccc(Br)cc3)csc2=NC(=O)c2ccccc2F)c1
inactive: [1] 57.9% | [2] 55.5% | [3] 84.6% | [4] 93.7% | [5] 46.4% | [6] 22.7% | [7] 46.9% | [10] 76.9% | [9] 96.6%

CCCn1c(=S)sc2c1nc(C)n1c(Nc3ccccc3)nnc21
inactive: [1] 74.8% | [2] 87.5% | [3] 102% | [4] 70.8% | [5] 60.9% | [6] 93.5% | [7] 35% | [10] 66.2% | [9] 104%

O=C(Nc1nc(C(=O)N2CCN(C(c3ccccc3)c3ccccc3)CC2)cs1)c1ccc(NC2CCCCC2)c([N+](=O)[O-])c1
inactive: [1] 96.9% | [2] 86.1% | [3] 86.1% | [4] 85.9% | [5] 83.5% | [6] 76.1% | [7] 60.6% | [10] 91.5% | [9] 100%

Nc1c(C(=O)Nc2ccccn2)sc2nc3c(cc12)C(O)CCC3 (stereo unspecified)
inactive: [1] 23.1% | [2] 11.8% | [3] 12.7% | [4] 20.9% | [5] 19% | [6] 16.3% | [7] 20.3% | [8] 18.7% | [9] 46.6%

COc1ccc2cc(-c3ccc(-c4ccc(C(=N)N)s4)s3)ccc2c1
active: [1] -81.6% | [2] -70.8% | [4] -26.8% | [5] -85.9% | [10] -58.2%
inactive: [3] 21% | [6] 23.1% | [7] 95.1% | [9] 109%

Nc1c(C(=O)Nc2ccncc2)sc2nc3c(cc12)CCCCC3
active: [7] -0.0144%
inactive: [1] 64% | [2] 52.9% | [3] 93.5% | [4] 95.9% | [5] 83.7% | [6] 83.8% | [10] 84% | [9] 82.5%

Cc1cccc(N2CCN(C(=S)c3ccc4c(c3)OCO4)CC2)c1
inactive: [1] 12.5% | [4] 47.1% | [5] 20.7% | [6] 19.5% | [10] 32.8% | [9] 54%
active: [2] 6.38% | [3] -21.4% | [7] 6.14%

COc1cc(C2C3=C(COC3=O)N(CCO)c3cc4c(cc32)OCCO4)cc(OC)c1OC (stereo unspecified)
active: [1] 6.81% | [2] -25.4% | [3] -5.04% | [4] 7.63% | [5] 9.63% | [7] -30.9%
inactive: [6] 14.3% | [10] 17.7% | [9] 42.8%

CCNCc1ccc(O)c2ncccc12
inactive: [1] 28% | [2] 95.9% | [3] 31.1% | [4] 24.2% | [5] 17.7% | [6] 23.4% | [10] 31% | [9] 65.6%
active: [7] 6.19%

CC1(C)OC(=O)C(=Cc2cccc(Br)c2)C(=O)O1
inactive: [1] 108% | [2] 92.9% | [3] 94.4% | [4] 105% | [6] 89.5% | [7] 94.8% | [8] 101% | [10] 101% | [9] 119%

COc1cc(/C=C/c2cc(/C=C/c3ccc(O)c(OC)c3)n(C(=O)Nc3ccc(F)cc3)n2)ccc1O
active: [2] -41.8% | [6] 9.01% | [7] -8.36% | [8] 2.01% | [10] 4%
inactive: [1] 10.6% | [3] 26.9% | [4] 20.2% | [9] 16.7%

O=C1/C(=C/c2ccc(C(F)(F)F)cc2)COc2ccc(O)cc21
active: [10] 2.9%
inactive: [1] 40.6% | [2] 44.2% | [3] 81.1% | [4] 85.3% | [6] 70.3% | [7] 97.4% | [8] 80.2% | [9] 100%
